56 compounds from PubChem BioAssay AID624483 (NMMLSC, 2012) can be followed below.

Out of some 360,000 compounds screened, about 11,000 (3.1%) were called active. Inconclusive results (about 2%) are left out. The sample holds actives, similar compounds and a random draw of the others, so the mix is not that of the screen. Cut-off read from the data, not from the text of the source: active = fluorescence intensity above about 16000; inconclusive = no clear call, values can overlap the other calls; inactive = below that.

This assay in a line: compound fluorescence in toxin protease inhibitor counterscreen, primary screen, artefact control for toxin protease inhibitor project, biochemical, multiplex microsphere, HTS (AID 624483). Particulars: compound autofluorescence counterscreen, microsphere flow cytometry; stronger effect = higher value.
`CC(=O)/C(=N\Nc1ccc(Cl)cc1Cl)Sc1cccc2cccnc12`: the fluorescence intensity was 7970 (inactive).
With `O=C(Nc1cc(Br)ccc1F)c1nc[nH]c1C(=O)NCc1ccccc1`, the fluorescence intensity is 4670 (inactive).
Turning to `O=C(NC1CCN(C(=S)Nc2ccc(Cl)cc2)CC1)C1CCCCC1`, the fluorescence intensity is 3100 (inactive).
Under `CCOc1ccc(NC(=O)CCNC(=O)c2ccc(Br)cc2)cc1` stands 3030 (inactive); under `COc1cc(C(=O)NN(CCC#N)C2=NS(=O)(=O)c3ccccc32)cc(OC)c1OC`, 4420 (inactive); under `COc1ccc(/C=C2\CCCC3C2=NN(C(=O)c2scnc2C)C3c2ccc(OC)cc2)cc1` (stereo unspecified), 22800 (active).
As to `O=C(Nc1cccc2cccnc12)c1ccc2sc([C@H]3C[C@H](O)[C@@H](CO)O3)nc2c1`, the fluorescence intensity was 3070 (inactive).
`O=C(Nc1c(-c2ccccc2)nc2c(Br)cc(Br)cn12)c1ccco1`: the fluorescence intensity is 3100 (inactive).
In the case of `CCOC(=O)c1cnc(SCC(=O)NCc2ccco2)nc1N`, the fluorescence intensity is 9800 (inactive).
As for `Cc1ccc(NS(=O)(=O)c2ccc(C(C)(C)C)cc2)cn1`, the figure is 3470 (inactive).
On to `CCOC(=O)c1nnn(-c2nonc2OC)c1-c1ccccc1`, for which the fluorescence intensity was 20500 (active).
Regarding `CCCC(C)n1[nH]c(=O)c2c1NC(=O)CSC2c1ccc(OC)c(OC)c1` (stereo unspecified), the fluorescence intensity was 20600 (active).
`CN1CCN(c2ccncc2S(=O)(=O)N2CCCC2)CC1`: the fluorescence intensity is 3800 (inactive).
`CCOC(=O)c1c(C)n(C)c2ccc(OC)c(NS(=O)(=O)CC)c12`: the fluorescence intensity is 2300 (inactive).
Consider `Cc1ccc(S(=O)(=O)NCC(=O)N(CC(=O)NC(C)(C)C)Cc2cccs2)cc1`, for which the fluorescence intensity was 23500 (active).
With `COc1cccc(CNC(=O)c2cccnc2Sc2ccc(Cl)cc2)c1`, the fluorescence intensity is 5920 (inactive).
With `CCC(C)[C@H](NC(=O)N1c2ccccc2NC(=O)[C@@H]1C(C)C)C(=O)N[C@@H](Cc1ccccc1)C(=O)O` (stereo partly specified), the fluorescence intensity is 3920 (inactive).
As for `CC(C)Oc1ccc(/C=N/NC(=O)c2nnn(-c3nonc3N)c2CN(C)C2CCCCC2)cc1`, the figure is 6000 (inactive).
Consider `COc1ccc(C)cc1S(=O)(=O)NC1CCCCC1`, for which the fluorescence intensity is 20200 (active).
Consider `Cn1c(=O)c2c(nc(CN3CCOCC3)n2Cc2ccccc2)n(C)c1=O`, for which the fluorescence intensity is 9090 (inactive).
Regarding `COc1ccc(-c2nc(SCC(=O)N3CCCC3)n[nH]2)cc1`, the fluorescence intensity was 5340 (inactive).
`CC(C)C[C@@H](N)c1nnc(SCC(=O)c2ccc(Cl)cc2)o1`: the fluorescence intensity is 9640 (inactive).
Regarding `COc1ccc(NC(=O)CSc2nc(NS(=O)(=O)c3ccc(C)cc3)cc(=O)[nH]2)cc1`, the fluorescence intensity is 19100 (active).
As for `COc1ccc(NC(=O)NNC(=O)COc2cc(C)c(Cl)c(C)c2)c(OC)c1`, the figure is 4710 (inactive); as for `COc1ccc(S(=O)(=O)NCCCCOc2ccc(Cl)cc2)cc1`, 3450 (inactive); as for `CC1(C(=O)NS(=O)(=O)c2cccc(OC(F)F)c2)CCN1C(=O)COc1ccc(Cl)cc1` (stereo unspecified), 2870 (inactive).
For `CCCCn1c(N)c(N(CC)C(=O)/C=C/c2ccco2)c(=O)[nH]c1=O`, the fluorescence intensity is 3280 (inactive).
Turning to `CCN(CC)CCN(C)C(c1ccnc2ccccc12)c1nnnn1-c1ccc2c(c1)OCCO2` (stereo unspecified), the fluorescence intensity was 4670 (inactive).
With `COc1ccc(-c2cc3ccc(OCc4nn[nH]n4)cc3oc2=O)cc1`, the fluorescence intensity is 24000 (active).
`CC(=O)Nc1ccc(NC(=O)C2CCCN(S(=O)(=O)c3ccc(Cl)cc3)C2)cc1` (stereo unspecified): the fluorescence intensity was 5830 (inactive).
Consider `CCN(CC)c1nc(-c2ccccc2)cc(C(F)(F)F)c1C#N`, for which the fluorescence intensity was 2560 (inactive).
`O=C(NCC(F)(F)F)Nc1nnc(C(F)(F)F)s1`: the fluorescence intensity was 2520 (inactive).
With `Cc1cccc(C)c1N1CCN(S(=O)(=O)N2CCOCC2)CC1`, the fluorescence intensity was 23800 (active).
`O=C(NCCCN1CCCCCC1)c1ccc(N2CCCC2=O)cc1`: the fluorescence intensity was 3260 (inactive).
Turning to `CCCC1NC(=O)NC(C)=C1C(=O)OCC` (stereo unspecified), the fluorescence intensity was 20200 (active).
In the case of `Cc1nc2c(OCc3ccc(Cl)cc3Cl)cccn2c1N(C)CC1CC1`, the fluorescence intensity was 3540 (inactive).
Consider `Nc1nc2c(Br)ccc(Br)c2cc1C(=O)NCCc1ccccc1`, for which the fluorescence intensity was 6050 (inactive).
Take `CN(C)S(=O)(=O)N1CCN(c2ccc([N+](=O)[O-])cc2)CC1`: the fluorescence intensity was 4070 (inactive).
Consider `CCc1cccc2c(=O)c(C(=O)NCCCOC)c[nH]c12`, for which the fluorescence intensity was 4150 (inactive).
As to `O=C(NCc1ccc(F)cc1)c1cc(C2CCCCN2C(=O)C2CCCCC2)on1` (stereo unspecified), the fluorescence intensity is 3660 (inactive).
For the compound `Cc1cc(C)n(-c2nc(C(F)(F)F)nc3ccccc23)n1`, the fluorescence intensity is 3100 (inactive).
As for `CCOCCn1c(C(C)C)nc2ccccc21`, the fluorescence intensity was 3860 (inactive).
As for `Cc1ccccc1CSc1nnc(-c2ccccn2)n1N`, the figure is 16200 (active); as for `CC(=O)N1Cc2cc(C(=O)NCc3cccc(F)c3)nc(-c3cccc(C4=CCCCC4)c3)c2[C@H]1CCO`, 5630 (inactive).
Take `CCOC(=O)C1=C(CSc2nnnn2C)N(C)C(=O)NC1c1ccccc1` (stereo unspecified): the fluorescence intensity was 4330 (inactive).
For the compound `O=[N+]([O-])c1ccccc1SNc1ccccn1`, the fluorescence intensity was 2510 (inactive).
`CN(C)C(CNC(=O)c1cccc(S(=O)(=O)N2CCc3ccccc3C2)c1)c1ccccc1` (stereo unspecified): the fluorescence intensity was 4070 (inactive).
As to `CC(C)Cc1ccc(-c2cc3nc(NCc4cccc(Cl)c4)ccn3n2)cc1`, the fluorescence intensity was 3700 (inactive).
For the compound `O=C(Nc1cccc2c1CCCC2)c1ccc(F)cc1`, the fluorescence intensity was 4040 (inactive).
For `COCCNc1nc(Nc2ccccc2Cl)c2sc(-c3ccccc3)cc2n1`, the fluorescence intensity is 3680 (inactive).
Regarding `COc1ccc(O)c(/C=N/N=C/c2cccc([N+](=O)[O-])c2)c1`, the fluorescence intensity was 3450 (inactive).
For `CN1C(=O)CC(N2CCN(c3ccccn3)CC2)C1=O` (stereo unspecified), the fluorescence intensity is 20700 (active).
`COc1ccc(-c2cc3nc(NCCOc4ccccc4)ccn3n2)cc1`: the fluorescence intensity was 4480 (inactive).
Take `O=C(NC1CCCCCC1)c1cccnc1Sc1ccc(Cl)cc1`: the fluorescence intensity was 2130 (inactive).
Turning to `C/C(=N\c1nc2ccccc2n1C)c1cc(Cl)ccc1O`, the fluorescence intensity was 3250 (inactive).
For the compound `COc1ccc(OC)c(C(=O)c2ccc(C(=O)N3CCN(Cc4csc(C)n4)CC3)cc2)c1`, the fluorescence intensity is 4240 (inactive).
